In the library only some 2.9% were active in any assay of this set; here they are far more common.
EPAC2 antag: validation of human EPAC2 antagonists | EPAC2 Rap1B BODIPY-GDP exchange, fluorescence | actives 1.7% (n = 16,000) | Q8WZA2 | Potency, µM (top dose mostly 112 µM), without a hit: at the top dose activity, negative = inhibition, most hits filed as inhibitors | AID 1645886;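 also: 100% = activation by cAMP agonist control; nearly all actives have a fitted effect of over 40% in size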
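Normalized against a 6.5 mM cAMP agonist control, compounds were tested on 100 nM EPAC2 exchanging Rap1B-bound BODIPY-GDP (250 nM) for 50 uM GDP. Fluorescence drop (ex 480, em 540 nm) was tracked at room temperature over 30 min at 5-min intervals.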
EPAC1 agonist: validation of human EPAC1 agonists; O95398; EPAC1 Rap1b BODIPY-GDP exchange, fluorescence; Potency, µM, for the others: max response, positive = active, usual class: activators; actives 1% (n = 16,000); AID 1645883; also: nearly all actives have a fitted effect of over 70% in size
* marks the source's active call; other numbers are inactive results; i = inactive; ? = inconclusive; ! = not confirmed by another sample; [ ] = another dose, or the depositor's remark. Calls follow the shape of the dose curve; as a rule, active = well fitted curve in the direction sought with a large enough effect; inconclusive = small, poorly fitted or top-dose-only effect, or another doubt; inactive = no such curve, though single readings can be large; an effect the other way counts as inactive or inconclusive. Unless noted, % is scaled to controls: 0 for no effect and ±100 for the full control effect; potency is read from the fitted curve at half-maximal effect.

SMILES	EPAC2 antag	EPAC1 agonist
CCCCCCCCCCCC(=O)OC[C@@H](O)C1OC[C@H](O)[C@H]1O (stereo partly specified)	?	-129%
Cc1c(CC(C)(C)C(=O)O)n(Cc2ccc(Cl)cc2)c2ccc(F)cc12	45µM*	-9%
O=C(NCc1nnc2n1CCN(Cc1cc(F)cc(F)c1)CC2)c1cccc(F)c1	-25%	5%
CN1[C@@H]2CCC[C@@H]1CC(NC(=O)c1nn(C)c3ccccc13)C2 (stereo partly specified)	21%	-10%
CC(C)(C)NC(=O)[C@H]1CC[C@H]2[C@@H]3CC=C4C=C(C(=O)O)CC[C@]4(C)[C@H]3CC[C@]12C	-5%	-60%
CN(C)c1ncc2nc(-c3cccs3)c(=O)n(C[C@H]3CCCO3)c2n1	36%	112µM*
CCCCCCCCCCCCCCCCCCOCC(COP(=O)([O-])OCC[N+](C)(C)C)OC (stereo unspecified)	7%	-24%
C=C1CC[C@H](O)CC1=C/C=C1\CCC[C@]2(C)[C@@H]([C@H](C)CCCC(C)(C)O)CC[C@@H]12	2%	-21%
CS(=O)(=O)c1ccc(-c2cc(Br)sc2-c2ccc(F)cc2)cc1	40µM*	22%
CC(=O)N1CCC2(CCCN(C(c3ccccc3)c3ccccc3)C2)CC1	32µM*	-25%
CN(Cc1ccco1)c1ncnc2ccc(-c3ccc4c(c3)OCO4)cc12	35µM*	-64%
COc1ccc2[nH]cc(CCNc3nc(-c4cccc(C#N)c4)nc4ccccc34)c2c1	-28%	112µM*
COc1cccc(Nc2ncc3nc(-c4cccs4)c(=O)n(-c4ccccc4)c3n2)c1	355%	112µM*
CCCCCCCCCc1ccc(OCCOCCO)cc1	?	-116%
O=c1c(-c2cc(F)cc(F)c2)nc2cnc(N3CCNCC3)nc2n1Cc1cccs1	45µM*	?
O=c1c(O)c(-c2cccc(O)c2)oc2ccccc12	-16%	-10%
COc1ccccc1N1CCN(c2nc(CNC(=O)c3ccc4c(c3)OCO4)nc3ccccc23)CC1	?	10%
CCOc1ccc2nc3cc(N)ccc3c(N)c2c1	?	28%
C=C1C[C@@]23C[C@@]1(O)CCC2[C@@]12C=CC(O)[C@](C)(C(=O)O1)C2C3C(=O)O (stereo partly specified)	-3%	?
COc1ccc(C(=O)NCC2Cc3cccc(-c4cncnc4)c3O2)c(OC)c1OC (stereo unspecified)	-18%	-7%
O=S1(=O)CCO[C@H]2Cc3ccccc3[C@H]2N1Cc1cccc(F)c1	?	-15%
CC(C)(C)C(=O)OCC(=O)[C@H]1CC[C@H]2[C@@H]3CCC4=CC(=O)CC[C@]4(C)[C@H]3CC[C@]12C	-17%	-24%
O=C(OCCOCCO)c1ccccc1Nc1cccc(C(F)(F)F)c1	-20%[56.6 µM]	-8%
CCCCC/C=C\C/C=C\C/C=C\C/C=C\CCCCCC(=O)O	-28%[11.4 µM]	-14%
CO[C@@H]1[C@@H](OC)[C@H](C)[C@@](O)(CC(=O)O)O[C@H]1[C@H](C)[C@H]1O[C@@]2(CC[C@@](C)([C@H]3CC[C@@](C)([C@@H]4O[C@@H]([C@H]5O[C@](C)(O)[C@H](C)C[C@@H]5C)C[C@@H]4OC4C[C@H](OC)[C@@H](OC)[C@H](C)O4)O3)O2)C[C@H](O)[C@H]1C (stereo partly specified)	5%	-53%
SMILES	EPAC2 antag	EPAC1 agonist
Cc1[nH]c2ccccc2c1/C=C/c1nccc2ccccc12	?	28%
COc1ccccc1N1CCN(c2nc(CNC(=O)C3CC34CCCC4)nc3ccccc23)CC1 (stereo unspecified)	?	14%
C(=C\c1nccc2ccccc12)/c1ccc(N2CCOCC2)cc1	6%	100µM*
Cc1nc2sccn2c1CN1CCOc2ccc(CN3CCN(c4ccc(F)cc4)CC3)cc2C1	?	-3%
Cc1cc(C)c(S(=O)(=O)Nc2cccc(C(F)(F)F)c2)c(C)c1	40µM*	-11%
COc1cccc(-c2nc3cc4c(cc3cc2CN(C(=O)c2csc(C)n2)C2CC2)CCC4)c1OC	-2%	0%
COCC(C)NCc1cc2ccc(OC)cc2nc1N1CCN(c2ccc(F)cc2)CC1 (stereo unspecified)	-13%	10%
CCOC(=O)C1=C(C)NC(C)=C(C(=O)OCC)C1c1ccccc1C=CC(=O)OC(C)(C)C	-24%	-59%
CC(=O)N[C@@H](CSC/C=C(\C)CCC=C(C)C)C(=O)O	-14%[11.4 µM]	-8%
CCOC(=O)Oc1c(OC)cc(C(=O)O[C@@H]2C[C@@H]3CN4CCc5c([nH]c6cc(OC)ccc56)[C@H]4C[C@@H]3[C@H](C(=O)OC)[C@H]2OC)cc1OC	-17%[29.6 µM]	32µM*!
CCCCCCCCCC[n+]1ccc(/C=C/c2c[nH]c3ccccc23)cc1	i	100µM*
O=C(c1cnccn1)N1CCC[C@@]2(CCN(c3cccc(-c4ccccc4)c3)C2)C1	?	100µM*
COc1ccccc1C1CN(Cc2cccc(C)n2)Cc2ccccc2O1 (stereo unspecified)	?	15%
Nc1ncnc2c1ncn2[C@H]1O[C@H](CO)[C@@H](O)[C@@H]1O	12%	-14%
COc1cc2c(cc1O)CCN[C@]21CS[C@@H]2c3c(OC(C)=O)c(C)c4c(c3[C@H](COC1=O)N1[C@@H]2[C@H]2c3c(cc(C)c(OC)c3O)C[C@@H]([C@@H]1O)N2C)OCO4	16%[239 µM]	-45%
COCCn1c(=O)c(-c2ccc(F)cc2)nc2cnc(Nc3cccc(OC)c3)nc21	-10%	22%
CCCCCCCCCCCCCCCC[n+]1ccc(/C=C/c2c(C)[nH]c3ccccc23)cc1	?	-45%
COc1ncc2nc(-c3ccccc3)c(=O)n(Cc3cccs3)c2n1	?	112µM*
COc1ccc(S[C@@H]2C[C@@H](C(=O)Nc3ccc4nccnc4c3)N(C3Cc4ccccc4C3)C2)cc1	-22%	-2%
OCC1OC(Oc2cccc3cccnc23)C(O)C(O)C1O (stereo unspecified)	-7%	1%
CNc1cc(OC)c(C(=O)N[C@H]2CCN(Cc3ccccc3)[C@H]2C)cc1Cl	?	-30%
O=C([C@@H]1C[C@@H](Sc2nc3ccccc3[nH]2)CN1Cc1ccc(Cl)cc1)N1CCN(c2ccccc2F)CC1	-2%	0%
O=c1c(-c2cc(F)cc(F)c2)nc2cnc(N3CCOCC3)nc2n1-c1ccccc1	-9%	112µM*
CCCCN(CCC#N)c1ccc(/C=C/c2ccnc3ccccc23)cc1	18%	100µM*
Cc1nc2ccccc2nc1CN1CCOc2ccc(C(C)(O)COc3ccccc3)cc2C1 (stereo unspecified)	-26%	22%
Cc1onc(-c2ccc3c(c2)OCO3)c1-c1ccc2[nH]ccc2c1	?	100µM*
COc1ccccc1N1CCN(c2nc(CNC(=O)c3sc(C)nc3C)nc3ccccc23)CC1	-8%	-5%
